Mot1-301 SUMO = inhibitors of SUMOylation pathway: yeast Mot1-301 growth rescue. S. cerevisiae Mot1-301 growth rescue, ATP luminescence, 38.5C; percent above DMSO median, 100 means doubled. growth rescue, % at 18.8 µM. 320,000 compounds, 1% hits. AID 2716;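 active = every valid replicate shows activation above 250% relative to neutral control wells; inactive = the rest, any valid replicate at or below 250%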
IDE act = IDE (human) activation, cell-based; 340,000 compounds, 0.073% hits; P14735; HEK cells, FAbeta-B cleavage, fluorescence polarization; 0% vehicle, 100% cell-free pure enzyme wells; activation, % at 5.96 µM;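 active = activation above the mean of all tested compounds plus 3 SD, set per screening campaign, cut at about 17% in these data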
LANA-H2B inh = blocks KSHV LANA binding to histone H2A/H2B; inhibition, % (test concentration not listed); AID 2629; cell-free LANA-H2A/H2B peptide, fluorescence polarization; Q9QR71; 320,000 compounds, 0.6% hits; in the data active = inhibition mostly above about 10%, no sharp cut-off; inactive = mostly below about 6.7%
HDAC3 inh = human HDAC3 inhibition. O15379. recombinant HDAC3, fluorogenic peptide/trypsin coupled, fluorescence. inhibition, % at 8.3 µM. 320,000 compounds, 0.15% hits. AID 2718; in the data active = inhibition above about 26%, passing the limit was not always enough; inconclusive = no clear call, values can overlap the other calls
Target sequence (O15379 whole entry, looked up): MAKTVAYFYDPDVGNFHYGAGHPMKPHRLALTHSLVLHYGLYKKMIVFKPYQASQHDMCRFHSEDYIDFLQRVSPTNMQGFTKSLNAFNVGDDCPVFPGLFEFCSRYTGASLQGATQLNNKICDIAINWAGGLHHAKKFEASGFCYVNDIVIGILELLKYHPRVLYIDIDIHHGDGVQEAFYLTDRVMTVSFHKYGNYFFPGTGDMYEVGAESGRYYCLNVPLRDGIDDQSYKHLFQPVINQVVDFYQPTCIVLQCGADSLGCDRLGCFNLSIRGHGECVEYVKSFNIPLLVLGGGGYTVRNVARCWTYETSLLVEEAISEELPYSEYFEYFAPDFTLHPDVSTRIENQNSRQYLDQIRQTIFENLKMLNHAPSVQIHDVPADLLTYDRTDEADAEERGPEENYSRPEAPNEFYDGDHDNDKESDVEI
IDE inh = cellular human IDE inhibition; HEK cells, FAbetaB cleavage, fluorescence polarization; inhibition, % at 5.59 µM; 320,000 compounds, 0.41% hits;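 active = percent inhibition above the average of all tested compounds plus 3 SD, set per screening campaign, cut at about 16% in these data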;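 note: IDE supplied by intact live HEK cells; FP after avidin binding of uncleaved biotin substrate so inhibition keeps polarization high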
A number is an active result; . = inactive; ? = inconclusive; / = no result given; + = active, no number. Sampled rows, rich in hits. Any-hit rate of the full collection: about 2.1%.

SMILES | Mot1-301 SUMO | IDE act | LANA-H2B inh | HDAC3 inh | IDE inh
CCCCn1c(N)c(N(C)C(=O)c2cccc(-n3cnnn3)c2)c(=O)[nH]c1=O | . | . | . | . | .
C=CC[C@H](CC(=O)N[C@H](CO)Cc1ccccc1)C(=O)N[C@@H](COC(=O)[C@@H](CC=C)CC(=O)OC(C)(C)C)Cc1c[nH]c2ccccc12 | . | . | 19 | 32 | .
CCN1C(=O)c2cccc3c(S(=O)(=O)Nc4ccccc4)ccc1c23 | . | . | . | . | .
CN(CCC1CCOCC1)C(=O)CC1C(=O)NCCN1Cc1c(F)cccc1Cl (stereo not given) | . | . | 40.1 | . | .
COc1cccc(/C=C/C(=O)OCC(=O)c2ccc(C)c(C)c2)c1OC | . | . | 20 | . | .
Cn1cc([N+](=O)[O-])c(C(=O)Nc2ccc(-c3nc4ccccc4o3)cc2)n1 | + | . | . | . | .
O=[N+]([O-])c1cc(Br)ccc1C[n+]1ccccc1 | / | . | / | / | /
O=C(N1CCc2cc(S(=O)(=O)NC[C@H]3O[C@@H](n4ccc(=O)[nH]c4=O)[C@H](O)[C@@H]3O)ccc2C1)C(F)(F)F | / | . | / | / | /
COc1ccc(N(C(=O)c2ccco2)C(C(=O)NC2CCCC2)c2ccncc2)cc1OC (stereo not given) | 275 | . | . | . | .
CCN(CC)CCNC(=O)c1cn(CC)c2ccc(S(=O)(=O)N3CCOCC3)cc2c1=O | . | . | 8.5 | . | .
COc1ccc(Br)cc1CN(C)C(=O)CNC(=O)c1ccc2ccccc2c1 | . | . | . | . | .
Cc1ccc2occ(/C=N/NC(=O)c3ccc(O)cc3)c(=O)c2c1 | . | . | . | 82 | /
O=C(C1CCN(S(=O)(=O)c2cnc[nH]2)CC1)N1CCN(c2ncccn2)CC1 | . | . | 17 | . | .
Cc1ccc(C2(c3ccccc3)NC(=O)N(CC(=O)NC3(C#N)CCCC3)C2=O)cc1C (stereo not given) | . | . | + | . | .
COc1ccccc1NC(=O)c1ccc(NC(=O)COC(=O)C2CCCO2)cc1 (stereo not given) | / | . | / | / | /
O=c1c(/C=C(\O)c2ccc(F)cc2)nc2ccccc2n1-c1ccccc1 | . | . | -3.4 | . | .
CC/C(=N\NC(=O)Cc1ccc(Br)cc1)c1cccs1 | . | . | . | . | /
S=C(NCCN1CCCCC1)Nc1ccc(Br)cc1 | 347.8 | . | . | . | .
Cc1cc(S(=O)(=O)N2CCN(CC(=O)NCCc3cccs3)CC2)ccc1Br | . | . | + | . | .
CCOc1ccccc1N(CC(=O)NCC1CCCO1)C(=O)CCC(=O)Nc1cc(C)on1 (stereo not given) | . | . | . | . | .
O=C(COC(=O)c1ccc(O)cc1O)c1ccc2c(c1)OCO2 | . | . | 56 | . | .
CSCc1ccc(C(=O)OCc2nc3ccccc3s2)o1 | . | . | . | . | .
COc1ccc(C(C[N+](=O)[O-])c2c(-c3ccccc3)cc3ccccn23)cc1OC (stereo not given) | . | . | . | . | .
CC(C)(C)C(=O)Nc1ccc(C(=O)N/N=C/c2ccccc2OC(=O)c2ccc(Cl)cc2)cc1 | . | . | . | . | .
O=C(COc1ccc(Cl)cc1)NNC(=O)c1ccncc1 | . | . | 39 | . | .
S=c1[nH]nc(COc2ccc(Cl)cc2Cl)n1-c1ccccc1 | . | . | . | . | .
O=C1N/C(=C\c2nc3ccccc3s2)c2ccccc21 | 353.6 | / | . | . | .
Cc1noc(C)c1COC(=O)c1cc(S(=O)(=O)N2CCOCC2)ccc1F | . | . | 31 | . | .
